Records with an inconclusive call do not appear. A number with no mark means an inactive call. Activity calls are given as the source filed them. Calls follow the shape of the dose curve; as a rule, active = well fitted inhibition curve with a large enough effect; inconclusive = small, poorly fitted or top-dose-only effect; inactive = flat fitted curve, though single readings scatter.
The molecules below were run against Phospholipid hydroperoxide glutathione peroxidase GPX4 (Homo sapiens) (UniProt P36969) (assay: Primary qHTS Assay for Inhibitors of Recombinant Selenoprotein Glutathione Peroxidase 4 (GPX4) (AID 1845192; also: nearly all actives have a fitted effect of over 65% in size)). Details: recombinant GPX4, GR-coupled NADPH fluorescence, 15 min; series mostly up to 50 µM; activity change, negative = inhibition: at the top concentration.
Phospholipid hydroperoxide glutathione peroxidase GPX4 (Homo sapiens), sequence (P36969 whole entry, looked up): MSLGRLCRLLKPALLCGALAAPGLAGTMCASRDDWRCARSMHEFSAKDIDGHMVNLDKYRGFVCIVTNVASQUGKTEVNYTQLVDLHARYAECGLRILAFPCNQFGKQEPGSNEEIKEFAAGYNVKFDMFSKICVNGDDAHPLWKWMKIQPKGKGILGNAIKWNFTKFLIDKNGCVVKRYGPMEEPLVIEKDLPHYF
How it was run: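 NADPH consumption followed by fluorescence at 340/450 nm, t=0 and after 15 min at room temperature. Reaction started with cumene hydroperoxide (0.5 mM final) after 30 min compound–GPX4 preincubation; final 200 nM GPX4, 100 nM GR, 1 mM GSH, 0.5 mM NADPH.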
% is scaled to controls: 0 for no effect and ±100 for the full control effect; potency is read from the fitted curve at half-maximal effect.

SMILES | outcome | activity change, negative = inhibition | Potency
FCOC(C(F)(F)F)C(F)(F)F | inactive |  | 
C[N@+]12CCCC[C@@H]1CCC(=C(c1cccs1)c1cccs1)C2 |  | -14% | 
COC(=O)[C@@H](N)CS |  |  | 10 µM (active)
COc1cc2c(cc1OC)[C@@H](Cc1cc(OC)c(OC)c(OC)c1)[N+](C)(CCCOC(=O)CC/C=C/CCC(=O)OCCC[N+]1(C)CCc3cc(OC)c(OC)cc3[C@H]1Cc1cc(OC)c(OC)c(OC)c1)CC2 (stereo not given in full) | inactive |  | 
O=P(O)(O)CP(=O)(O)O |  | -7.77% | 
CCCc1ccc(C(=O)O)cc1 | inactive |  | 
OC[C@H]1O[C@@](CO)(O[C@H]2O[C@H](CO)[C@@H](O)[C@H](O)[C@H]2O)[C@@H](O)[C@@H]1O | inactive |  | 
O=C(O)c1ccc(NC(=O)[C@H](Cc2ccc(O)cc2)NC(=O)c2ccccc2)cc1 | inactive |  | 
O=C(OC[C@H]1O[C@@H](OC(=O)c2cc(O)c(O)c(OC(=O)c3cc(O)c(O)c(O)c3)c2)[C@H](OC(=O)c2cc(O)c(O)c(OC(=O)c3cc(O)c(O)c(O)c3)c2)[C@@H](OC(=O)c2cc(O)c(O)c(OC(=O)c3cc(O)c(O)c(O)c3)c2)[C@@H]1OC(=O)c1cc(O)c(O)c(OC(=O)c2cc(O)c(O)c(O)c2)c1)c1cc(O)c(O)c(OC(=O)c2cc(O)c(O)c(O)c2)c1 |  |  | 4.47 µM (active)
CC(=O)[O][Al][O]C(C)=O |  | -11.7% [at 9.73 µM] | 
CC(=O)NCCCS(=O)(=O)O |  |  | inactive
CO[C@H]1C[C@@H]2CC[C@@H](C)[C@@](O)(O2)C(=O)C(=O)N2CCCC[C@H]2C(=O)O[C@H]([C@H](C)C[C@@H]2CC[C@@H](OC(=O)C(C)(CO)CO)[C@H](OC)C2)CC(=O)[C@H](C)/C=C(\C)[C@@H](O)[C@@H](OC)C(=O)[C@H](C)C[C@H](C)/C=C/C=C/C=C/1C |  |  | inactive
O=C(O)c1cc(O)c2c(c1)[C@H]([C@H]1c3cc(C(=O)O)cc(O)c3C(=O)c3c(O[C@@H]4O[C@H](CO)[C@@H](O)[C@H](O)[C@H]4O)cccc31)c1cccc(O[C@@H]3O[C@H](CO)[C@@H](O)[C@H](O)[C@H]3O)c1C2=O |  |  | 1.12 µM (active)
C[C@H](CCC(=O)O)[C@H]1CC[C@H]2[C@@H]3[C@H](O)C[C@@H]4C[C@H](O)CC[C@]4(C)[C@H]3C[C@H](O)[C@]12C | inactive |  | 
CCCCC[C@H](O)/C=C/[C@H]1[C@H](O)CC(=O)[C@@H]1CCCCCCC(=O)O |  | 1.98% | 
CC(CN1c2ccccc2Sc2cccnc21)N(C)C (stereo not given) | inactive |  | 
O=C1CCC(=O)N1CO |  | -3.75% | 
COc1ccc([C@@H]2CC(=O)c3c(O)cc(O[C@@H]4O[C@H](CO[C@@H]5O[C@@H](C)[C@H](O)[C@@H](O)[C@H]5O)[C@@H](O)[C@H](O)[C@H]4O)cc3O2)cc1O | inactive |  | 

SMILES | outcome | activity change, negative = inhibition | Potency
Cc1ncc(C[n+]2csc(CCOP(=O)(O)OP(=O)(O)O)c2C)c(N)n1 |  | -9.41% [at 0.409 µM] | 
CN(C)CCC=C1c2ccccc2C(C)(C)c2ccccc21 |  | -8.36% | 
CNC(=O)c1c(I)c(C(=O)NCC(=O)Nc2c(I)c(C(=O)O)c(I)c(C(=O)NCCO)c2I)c(I)c(N(C)C(C)=O)c1I |  | -6.13% | 
O=C(O)Cc1cc(I)c(Oc2ccc(O)c(I)c2)c(I)c1 |  | 5.91% | 
Cc1cc(-c2ccc(N=Nc3ccc4c(S(=O)(=O)O)cc(S(=O)(=O)O)c(N)c4c3O)c(C)c2)ccc1N=Nc1ccc2c(S(=O)(=O)O)cc(S(=O)(=O)O)c(N)c2c1O |  | -13.8% | 
Cc1ncc(COP(=O)(O)O)c(CN)c1O | inactive |  | 
S=C1SCN(Cc2ccccc2)CN1Cc1ccccc1 |  |  | 15.8 µM (active)
COc1ccc2c(=O)c(C)c(-c3ccccc3)oc2c1CN(C)C |  | -16.4% | 
C=CC[N+]1([C@H]2C[C@H]3[C@@H]4CC[C@H]5C[C@H](O)[C@@H](N6CCOCC6)C[C@]5(C)[C@H]4CC[C@]3(C)[C@H]2OC(C)=O)CCCC1 |  |  | inactive
C[Se]CC[C@H](N)C(=O)O |  | -9.64% [at 27.8 µM] | 
CC(C)(C)c1ccc(CN2CCN(C(c3ccccc3)c3ccc(Cl)cc3)CC2)cc1 (stereo not given) |  |  | inactive
CC(=O)Nc1c(I)c(C(=O)N[C@H]2C(O)O[C@H](CO)[C@@H](O)[C@@H]2O)c(I)c(N(C)C(C)=O)c1I (stereo not given in full) | inactive |  | 
Cc1cccc(C)c1NC(=O)C1CCCCN1C (stereo not given) | inactive |  | 
CC[C@H]1OC(=O)C[C@@H](O)[C@H](C)[C@@H](O[C@@H]2O[C@H](C)[C@@H](O[C@H]3C[C@@](C)(O)[C@@H](O)[C@H](C)O3)[C@H](N(C)C)[C@H]2O)[C@@H](CC=O)C[C@@H](C)C(=O)/C=C/C(C)=C/[C@@H]1CO[C@@H]1O[C@H](C)[C@@H](O)[C@@H](OC)[C@H]1OC |  | 0.0975% | 
OCCN1CCN(CC/C=C2/c3ccccc3Sc3ccc(Cl)cc32)CC1 | inactive |  | 
C[C@H](NCCc1ccc(O)cc1)[C@H](O)c1ccc(O)cc1 | inactive |  | 
CCOC(=O)[C@@H](N)CS |  |  | 14.1 µM (active)

From PubChem BioAssay (NCATS)
